# Assay results reported in PubChem BioAssay AID618 (Sanford-Burnham Center for Chemical Genomics, 2007).
# Screen size: about 87,000 compounds; about 540 (0.62%) were called active. No rule for the calls is given here. The entries come from a sample that favours actives as a whole. Measured potencies and affinities stand elsewhere.
# Test: MT1-MMP gene expression reporter suppression – cell-based, luciferase reporter, luminescence (AID 618);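 also: actives suppress MT1-MMP promoter-driven transcription so potencies describe inhibitors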
# Conditions: MT1-MMP promoter luciferase reporter cells
row,SMILES,outcome
1,COc1cccc(NC(=O)C2C3C=CC4(O3)C2C(=O)N(C2CC2)C4C(=O)NC2CCCCC2C)c1 (stereo not given),inactive
2,COc1ccc(C(NC(N)=O)c2ccccc2)cc1 (stereo not given),inactive
3,Cc1nnc(NC(=O)c2sc3ccccc3c2Cl)s1,active
4,CCOC(=O)c1c(NC(=O)CN(CC)CC)sc2c1CCC2,inactive
5,CCOC(=O)N1CCN(C(=O)Cn2cc3c(n2)CCCC3)CC1,inactive
6,CN(C)CCCN1c2ccccc2Sc2ccccc21,inactive
7,CCc1ccc(NC(=O)c2noc3c2CCCCC3)cc1,inactive
8,CCn1c(C)nc2cc(-c3nc4n(n3)Cc3ccccc3-4)ccc21,active
9,CC(C)N(CCCNC(=O)CC1Oc2ccccc2NC1=O)Cc1ccccc1 (stereo not given),inactive
10,Cc1ccccc1C(=O)N1CCC(C(=O)Nc2ccc3c(c2)OCCO3)CC1,inactive
11,Cc1ccccc1C1CC(c2ccc(F)cc2)Nc2nc(N)nn21 (stereo not given),inactive
12,CC(=O)C1=C(O)C(=O)N(Cc2ccccc2)C1c1cccs1 (stereo not given),inactive
13,COC(=O)c1sc(NC(=O)c2cc3c(s2)CCCC3)nc1C,inactive
14,Cc1cc(C)n2nc(S(=O)(=O)NC3CCCCC3)nc2n1,inactive
15,O=C1C2CC=C(Cl)CC2C(=O)N1CCc1ccccc1 (stereo not given),inactive
16,CO/N=C/C(=N\Nc1ccc(C)cc1)C(=O)c1ccc(OC)cc1,inactive
17,CCOCCOC(=O)c1[nH]c2c(c1C)C(=O)CC(c1ccc(N(C)C)cc1)C2 (stereo not given),inactive
18,NC(=O)CSc1nnc2sc3ccccc3n12,inactive
19,COc1ccc2c(c1)CC/C(=C\Nc1ccc3c(c1)OCO3)C2=O,inactive
20,COc1ccc(NC(=O)NCCCN2CCc3ccccc3C2)cc1,inactive

row,SMILES,outcome
1,COCCOC(=O)c1[nH]c2c(c1C)C(=O)CC(c1ccc(F)cc1)C2 (stereo not given),inactive
2,CN(C)c1nc(SCc2ccccc2)nc(N2CCOCC2)n1,inactive
3,COCCn1nnnc1C(c1ccc(OC)cc1OC)N1CCN(c2ccccc2F)CC1 (stereo not given),inactive
4,Cc1cc(N2CCCCC2)n2ncc(-c3ccccc3)c2n1,inactive
5,Fc1ccc(-c2cc(C(F)(F)F)nc(N3CCCCC3)n2)cc1,inactive
6,Fc1ccc(-c2nnc(-c3ccc(Cl)cc3)o2)cc1,inactive
7,Cc1cc(C)n(-c2nc3c(c(=O)[nH]c(=O)n3C)n2CCc2ccccc2)n1,inactive
8,Cc1ccc2nc(N/N=C\c3ccc([N+](=O)[O-])o3)nc(-c3ccccc3)c2c1,inactive
9,COCc1nnc(NS(=O)(=O)c2c(C)cc(C)cc2C)s1,inactive
10,C=CCn1c(C)cc(C(=O)CSc2nc3ccccc3o2)c1C,inactive
11,CCOC(=O)C(NC(=O)CC(C)C)(Nc1cc(C)on1)C(F)(F)F (stereo not given),inactive
12,Cc1cc(-c2nn3c(C)nnc3s2)ccc1NC(=O)C(C)(C)C,inactive
13,Cc1onc(-c2c(F)cccc2Cl)c1C(=O)OCn1nnc2ccccc2c1=O,inactive
14,COc1ccc2sc(NC(C)=O)nc2c1,inactive
15,COc1ccc(OCc2ccc(C(=O)O)cc2)cc1,inactive
16,O=C(Nc1nc2ccccc2[nH]1)C1CCCO1 (stereo not given),inactive
17,CCC1CCCCN1S(=O)(=O)c1ccc(NC(=O)CSc2ncccc2C(=O)O)cc1 (stereo not given),inactive
18,CCC(=O)Nc1cc2c(cc1C(C)=O)OCCO2,inactive
19,CCCOc1ccc(C(CC(=O)O)NC(=O)C23CC4CC(CC(C4)C2)C3)cc1 (stereo not given),inactive
20,O=C(CC1CCS(=O)(=O)C1)NC1CCCCC1 (stereo not given),inactive

row,SMILES,outcome
1,Cc1ccc(Nc2nc(N3CCOCC3)c3ccccc3n2)cc1,inactive
2,c1ccc(-c2ccc(-c3cn4c(n3)CCC4)cc2)cc1,inactive
3,CCNc1nnc(-c2ccc(C)cc2)o1,inactive
4,Cc1ccc(-c2nc3ccccn3c2NC(=O)c2ccco2)cc1,inactive
5,O=C(Nc1ccc(N2CCCCC2)cc1)c1ccc(F)cc1,inactive
6,CC1CCc2nc(NC(=O)CN3CCOCC3)sc2C1 (stereo not given),inactive
7,Cc1ccnc(SCC(=O)N2CCN(c3ccccc3)CC2)n1,inactive
8,CCOC(=O)N1CCC(N2C(=O)c3ccc(C(=O)O)cc3C2=O)CC1,inactive
9,Cc1nc2ccc(-c3nc4ccccc4o3)cc2[nH]1,inactive
10,CCN1C(=C2C(=O)c3ccccc3C2=O)C=Cc2ccccc21,inactive
11,Cc1csc(=O)n1CC(=O)OCc1cccc2ccccc12,inactive
12,CCN(CC)c1ccc2cc(-c3nnc(-c4ccccc4)o3)c(=O)oc2c1,inactive
13,CC(=O)Oc1ccc2oc(C)c(C(=O)N3CCOCC3)c2c1,inactive
14,Cc1cc(C(=O)Cn2nnc(-c3ccc(Cl)cc3)n2)c(C)n1CC1CCCO1 (stereo not given),inactive
15,Cc1ccsc1C(=O)OCc1csc(-c2ccccc2)n1,active
16,COc1ccccc1C(=O)Nc1nnc(-c2ccco2)s1,inactive
17,CN(C)c1nc(N)nc(-c2cccnc2)n1,inactive
18,Cc1ccc2nc(-c3ccccc3)cn2c1,active
19,O=C(Nc1nc(-c2ccc3c(c2)OCO3)cs1)C1COc2ccccc2O1 (stereo not given),inactive
20,O=c1c2ccccc2cnn1-c1ccc(Br)cc1,inactive
